This is an account of results in PubChem BioAssay AID488975 (Johns Hopkins Ion Channel Center, 2010).

Structures are written as SMILES. Screen size: about 310,000 compounds; about 2,600 (0.84%) were called active.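 How the source made its calls: active means B-score over 3 SD under the library average, and starting fluorescence ratio not unusually high; inactive means the rest.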 Only a selection was taken, and actives are over-represented in it overall.

For this assay, the target named is High affinity choline transporter 1 (Homo sapiens) (UniProt Q9GZV3). In words: inhibitors of human choline transporter CHT (AID 488975).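 On B-score: choline stimulus applied at its EC90 after an EC20 pre-addition; B-score computed on integrated fluorescence ratio after choline addition.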 Particulars: CHT-expressing cells, membrane potential dye, choline response, at 10 µM; hits give low values.
High affinity choline transporter 1 (Homo sapiens), sequence (Q9GZV3 whole entry, looked up): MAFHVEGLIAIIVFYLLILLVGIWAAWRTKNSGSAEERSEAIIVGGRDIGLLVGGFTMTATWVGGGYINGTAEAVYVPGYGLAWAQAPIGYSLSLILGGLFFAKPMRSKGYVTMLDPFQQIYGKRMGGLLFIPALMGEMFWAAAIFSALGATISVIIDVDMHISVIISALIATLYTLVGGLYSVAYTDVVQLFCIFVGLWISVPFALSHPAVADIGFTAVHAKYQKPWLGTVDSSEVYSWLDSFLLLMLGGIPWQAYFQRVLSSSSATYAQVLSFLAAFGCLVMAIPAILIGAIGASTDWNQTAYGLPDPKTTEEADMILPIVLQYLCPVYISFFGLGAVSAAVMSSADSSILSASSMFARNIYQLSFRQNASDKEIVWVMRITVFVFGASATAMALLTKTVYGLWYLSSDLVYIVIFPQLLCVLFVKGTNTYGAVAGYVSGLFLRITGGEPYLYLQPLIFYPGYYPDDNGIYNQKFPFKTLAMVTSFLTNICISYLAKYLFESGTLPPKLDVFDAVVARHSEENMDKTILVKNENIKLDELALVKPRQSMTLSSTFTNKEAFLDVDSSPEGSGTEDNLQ
For `O=C(CN1CCN(c2ccc(O)cc2)CC1)Nc1cc(S(=O)(=O)N2CCOCC2)ccc1Cl`, the B-score result was “inactive”.

Regarding `Cc1cc(NS(=O)(=O)c2ccc(NC(=O)c3cccc(OC(F)F)c3)cc2)nc(C)n1`, the B-score result is “inactive”.

With `CN1CCN(CCCNC(=O)c2ccc(/C=C3\Oc4ccccc4N(Cc4ccc(Cl)cc4)C3=O)cc2)CC1`, the B-score is -7.25 (active).

Regarding `Cc1ccc([C@@H]2CC=C(C(=O)O)[C@H](c3cccc(Cl)c3)N2S(=O)(=O)c2ccc(C)cc2)cc1`, the B-score result is “inactive”.

As for `CCCCCCCNC(=O)C1(CC2CC(c3cccc(Br)c3)=NO2)CCN(C(=O)c2cc(OCC)c(OCC)c(OCC)c2)CC1` (configuration not stated), the B-score entry was “inactive”.

For `CCCCCCSc1ccc([C@@H]2[C@@H]3C(=O)N(CC)C(=O)[C@@H]3[C@]3(C(=O)OC)CCCCN23)cc1OC`, the B-score result was “inactive”.

With `COc1ccc(S(=O)(=O)N2CCN(C(=O)NC3CCCCC3)CC2)cc1`, the B-score is -6.98 (active).

On to `Cc1oc2cc(Br)c(O)c(Br)c2c1C(=O)c1ccccc1`, for which the B-score entry was “inactive”.

Turning to `Cc1ccc2nc(NC(=O)CSc3nc(=O)n(CCCN(C)C)c4c3CCC4)sc2c1`, the B-score entry was “inactive”.

As to `CCOC(=O)N1CCN(C(=O)CN(c2ccc(C)c(C)c2)S(=O)(=O)c2ccccc2)CC1`, the B-score result was “inactive”.

In the case of `CC(Oc1cccc(Cl)c1)C(=O)Nc1ccc(S(=O)(=O)Nc2ncccn2)cc1` (configuration not stated), the B-score result was “inactive”.

With `COc1ccc(/C=C2/SC(=O)N(CCCCCC(=O)Nc3ccccc3C(=O)O)C2=S)cc1`, the B-score is -9.31 (active).

As to `CCCn1c(C)cc(-c2csc(NC(=O)CCc3nc4ccccc4c(=O)[nH]3)n2)c1C`, the B-score entry is “inactive”.

`CCC(CC)C(=O)N1CC(=O)Nc2ccc(Br)cc2C1c1ccccc1` (configuration not stated): the B-score entry was “inactive”.

In the case of `O=C(NCCCN1CCCC1=O)c1ccc(S(=O)(=O)Nc2ccccc2)cc1`, the B-score entry was “inactive”.

Consider `O=C(CC(Cc1ccccc1)C(=O)O)NCCc1ccc2c(c1)OCO2` (configuration not stated), for which the B-score entry was “inactive”.

For the molecule `O=S(=O)(Nc1ccc(Cl)cn1)c1cnc(Cl)c(Br)c1`, the B-score was -8.67 (active).

Turning to `CCOC(=O)N1CCN(CC(=O)c2c(C)[nH]c3ccccc23)CC1`, the B-score result is “inactive”.

With `CCCCn1c(N)c(N(CC(C)C)C(=O)c2ccc(-n3c(C)ccc3C)cc2)c(=O)[nH]c1=O`, the B-score entry is “inactive”.

As for `Cc1sc2c(c1C)c(=O)n(-c1ccccc1)c(=O)n2CC(=O)NCC1CCCO1` (configuration not stated), the B-score result is “inactive”.

With `CCCCC(=O)Nc1cc(C)c2c(=O)oc3ccccc3c2n1`, the B-score result was “inactive”.

On to `CC(OC(=O)CCCOc1ccccc1)C(=O)Nc1ccc(Cl)cn1` (configuration not stated), for which the B-score entry was “inactive”.

As to `O=C(CN1C(=O)NC2(CCCC2)C1=O)OCCOc1ccc(F)cc1`, the B-score entry was “inactive”.

`Cc1cccc(C(=O)NCCCN2CCCC2=O)c1`: the B-score result was “inactive”.

In the case of `CC(Sc1nn(-c2ccc(Cl)cc2)c(=S)s1)C(=O)NCC1CCCO1` (configuration not stated), the B-score result was “inactive”.

On to `COc1ccc(C(=O)NC(Cc2ccc(OC(=O)c3ccc(OC)cc3)cc2)C(=O)O)cc1` (configuration not stated), for which the B-score is -5.4 (active).

Regarding `Cc1ccc(-c2csc(NC(=O)C3=COCCO3)n2)cc1C`, the B-score entry was “inactive”.

For the molecule `Cc1ccc(-c2cc(C(=O)NC3CCN(Cc4ccccc4)CC3)c3ccccc3n2)cc1`, the B-score result is “inactive”.

Turning to `O=C(Cc1ccc(S(=O)(=O)N2CCOCC2)s1)NCCOc1ccccc1F`, the B-score entry was “inactive”.

In the case of `CC(C)c1ccc(S(=O)(=O)N2CCN(C(=O)CN3C(=O)NC(C)(c4ccccc4)C3=O)CC2)cc1` (configuration not stated), the B-score entry was “inactive”.

As to `O=C(Nc1ccc2nc3n(c(=O)c2c1)CCCC3)c1ccc(Cl)nc1`, the B-score entry is “inactive”.

As for `O=C(COC(=O)c1cc(S(=O)(=O)N2CCCCC2)ccc1Cl)NCc1ccco1`, the B-score entry was “inactive”.

With `Cc1cccc(N(C)C(=O)CN2C(=O)COc3ccc(S(=O)(=O)N4CCCCCC4)cc32)c1`, the B-score was -6.38 (active).

On to `CCOC(=O)/C(C#N)=C/c1ccc(N2CCCCC2)cc1`, for which the B-score result was “inactive”.

Take `CCc1ccc(Nc2n[n+](-c3ccccc3)c(-c3cccc(Cl)c3Cl)s2)cc1`: the B-score entry is “inactive”.

In the case of `Cc1ccc(SC(CC(=O)c2ccc(C(C)(C)C)cc2)C(=O)O)cc1` (configuration not stated), the B-score is -8.41 (active).

`O=C(Nc1cccc2cccnc12)c1cccc(N2C(=O)CCC2=O)c1`: the B-score result was “inactive”.

Take `O=C(Cn1ncc2c3ccccc3n(Cc3ccccc3)c2c1=O)NCc1ccccn1`: the B-score entry was “inactive”.

Take `O=C(Oc1ccc(-c2nnco2)cc1)c1ccc(F)c(S(=O)(=O)N2CCOCC2)c1`: the B-score result is “inactive”.

Turning to `Cc1cc(NC(=O)C(C)SCC(=O)Nc2ccccc2N2CCCCC2)no1` (configuration not stated), the B-score result is “inactive”.

Take `OC1CN=C2Sc3ccccc3N2C1` (configuration not stated): the B-score is -5.4 (active).

`O=C(O)CC1=C(Nc2ccccc2)C(=O)N(c2ccccc2)C1c1ccc(Cl)cc1` (configuration not stated): the B-score is -9.58 (active).

For the molecule `COc1cccc(CC2(CO)CCCN(Cc3ccc(OC(F)F)cc3)C2)c1` (configuration not stated), the B-score entry was “inactive”.

For the molecule `Nc1c(C(=O)Nc2ccc3c(c2)OCCO3)nnn1Cc1ccccc1`, the B-score entry is “inactive”.

Take `CC1CCN(CCCNC(=O)CN2C(=O)CSc3ccc(S(=O)(=O)N4CCCCC4)cc32)CC1`: the B-score was -5.37 (active).

On to `COc1ccc(S(=O)(=O)N2CCCCC2)cc1NC(=O)C1CC(=O)N(c2ccc3c(c2)OCCO3)C1` (configuration not stated), for which the B-score entry is “inactive”.

For the molecule `COc1ccc2c(c1)SC(C)CC2=O` (configuration not stated), the B-score entry is “inactive”.

Take `O=C(CCCN1C(=O)CSc2ncccc21)N1CCN(c2cccc(C(F)(F)F)c2)CC1`: the B-score is -9.61 (active).

On to `Cc1c(Cl)cccc1NC(=O)NCc1ccc(C)n1C`, for which the B-score entry was “inactive”.

For the molecule `O=C(C1CCN(S(=O)(=O)c2ccc(Br)s2)CC1)N1CCN(c2ccccc2)CC1`, the B-score was -8.2 (active).

Regarding `CCOc1ccc(NS(=O)(=O)c2ccc(C(=O)NC3CCN(Cc4ccccc4)CC3)cc2)cc1`, the B-score result is “inactive”.

For `Cc1cc(S(=O)(=O)Nc2ccc(C(=O)NCC(c3ccco3)N3CCCC3)cc2)ccc1F` (configuration not stated), the B-score result is “inactive”.

In the case of `CCN(C(=O)CSc1nnnn1-c1ccccc1OC)C1CCS(=O)(=O)C1` (configuration not stated), the B-score entry was “inactive”.

As to `Cc1cc(NS(=O)(=O)c2ccc(NC(=O)c3cccnc3)cc2)nc(C)n1`, the B-score result was “inactive”.

`Cc1ccnc(NC(=O)c2ccco2)n1`: the B-score result was “inactive”.

On to `CCC1(c2ccccc2)NC(=O)N(CC(=O)Nc2ccccc2C(=O)NC2CCCC2)C1=O` (configuration not stated), for which the B-score entry was “inactive”.

On to `O=C(O)c1ccc(S(=O)(=O)N2CCC(Cc3ccccc3)CC2)cc1`, for which the B-score result is “inactive”.

For `Cc1ccc(S(=O)(=O)NCCC(=O)NC2CCN(Cc3ccccc3)CC2)cc1`, the B-score entry is “inactive”.

As for `CCN(CC(=O)Nc1c(F)cccc1F)C(=O)C1CCC1`, the B-score entry was “inactive”.

Take `CCCCOc1ccc(Cl)cc1CSc1nncn1N`: the B-score is -4.96 (active).

On to `CC1CC(C)(C)CC2(C1)NC(=O)N(CC(=O)Nc1nccs1)C2=O` (configuration not stated), for which the B-score result is “inactive”.

As for `CCOC(=O)C1CCN(C(=O)COC(=O)C2CCN(S(=O)(=O)c3ccc4c(c3)OCCO4)CC2)CC1`, the B-score entry is “inactive”.
